Screens deposited in PubChem by National Center for Advancing Translational Sciences (NCATS).
Tb PGK inh: qHTS Assay to Find Inhibitors of Phosphoglycerate Kinase. Phosphoglycerate kinase, glycosomal (Trypanosoma brucei brucei), P07378. PGK/GAPDH coupled, Kinase-Glo luminescence, 60 min. Potency, µM (doses to about 57.5 µM), inactives show at the top dose activity change, negative = inhibition, actives largely listed as inhibitors. 0.043% of 380,000 active. AID 602233, 2012; also: potency is read from the fitted curve at half-maximal effect; nearly all actives have a fitted effect of over 60% in size
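Recombinant glycosomal PGK reaction used 1,3-bisphosphoglycerate generated in-well by GAPDH (100nM final) in 100mM TEA pH 7.6, 5mM MgCl2, 0.01% Tween-20. After 60 minutes at room temperature, ATP was read by Kinase-Glo Plus luminescence end-point.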
PI4K2A inh: qHTS for small molecular inhibitors of PI4K2A; AID 1346378, 2018; 0.13% of 420,000 active; Phosphatidylinositol 4-kinase type 2-alpha (Homo sapiens), Q9BTU6; purified PI4K2A, ADP-Glo luminescence, 1 h; active compounds read low; activity change, negative = inhibition, % at 76.9 µM; in the data active = activity change below about -50%; inconclusive = mostly about -30% to -49%;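 also: -100% = wells without enzyme as full effect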
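Compounds are screened against recombinant PI4K2A using PI as substrate and ATP, the latter dispensed at 300 microM. Reactions run one hour at ambient temperature before ADP-Glo detection; full inhibition defined by wells lacking enzyme.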
Pin1 inhibitor: qHTS Assay to Find Inhibitors of Pin1 | 0.009% of 390,000 active | Potency, µM (highest dose often 115 µM), for the others: at the top dose activity, negative = inhibition, usual class: inhibitors | Peptidyl-prolyl cis-trans isomerase NIMA-interacting 1 (Homo sapiens), Q13526 | AID 504891, 2011 | Pin1 FP peptide displacement, HiFluor488, 10 min; active = well fitted inhibition curve with a large enough effect in the polarisation, with a control signal flat, not every such curve was filed as active; inconclusive = small, poorly fitted or top-dose-only effect, or effect the other way, or a change in a side signal; inactive = no such curve, though single readings can be large or run the other way; the % refers to the polarisation; also: potency is read from the fitted curve at half-maximal effect
Tb PFK inh: qHTS Assay to Find Inhibitors of T. brucei phosphofructokinase. 0.17% of 330,000 active. T. brucei PFK, ADP-Glo luminescence. Potency, µM (highest dose often 57.5 µM), inactives show top-dose activity, negative = inhibition, usual class: inhibitors. AID 485367, 2010;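 also: potency is read from the fitted curve at half-maximal effect; 0% = uninhibited 1x PFK enzyme wells and -100% = no-enzyme wells; nearly all actives have a fitted effect of over 60% in size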
Target sequence (O15648 whole entry, looked up): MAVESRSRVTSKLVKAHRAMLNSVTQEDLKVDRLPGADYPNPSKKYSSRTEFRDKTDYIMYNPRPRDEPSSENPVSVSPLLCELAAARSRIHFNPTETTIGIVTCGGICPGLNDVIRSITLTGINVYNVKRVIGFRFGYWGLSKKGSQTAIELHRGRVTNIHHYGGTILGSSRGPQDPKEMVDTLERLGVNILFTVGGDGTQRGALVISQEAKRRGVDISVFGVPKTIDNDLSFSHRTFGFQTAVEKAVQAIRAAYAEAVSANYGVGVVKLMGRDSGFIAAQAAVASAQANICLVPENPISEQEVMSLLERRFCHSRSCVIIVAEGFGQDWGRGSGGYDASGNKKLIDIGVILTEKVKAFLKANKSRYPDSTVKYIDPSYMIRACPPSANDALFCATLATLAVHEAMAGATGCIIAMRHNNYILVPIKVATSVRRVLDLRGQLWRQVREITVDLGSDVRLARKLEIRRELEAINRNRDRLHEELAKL
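ADP-Glo luminescence quantified ADP after 45 min at room temperature, with 1.25 nM T. brucei PFK, 0.1 mM ATP and 0.5 mM fructose-6-phosphate in pH 8.0 TEA buffer. qHTS titrations up to 57 µM; curves classified by quality.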
PI5P4K alpha inh: qHTS for Inhibitors of phosphatidylinositol 5-phosphate 4-kinase (PI5P4K). Phosphatidylinositol 5-phosphate 4-kinase type-2 alpha (Homo sapiens), P48426. PI5P4Kalpha enzyme, ADP-Glo luminescence, 60 min; active compounds read low. max response, %. 1.2% of 330,000 active; active = max response of -50% or lower; inconclusive = between -30% and -50%; inactive = -30% or higher; also: value at the top dose of about 77 µM
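Compounds were pin-transferred onto PI5P4Kalpha and substrate in HEPES pH 7.4 buffer with EGTA, CHAPS and 5% DMSO. ATP (5 microM final) started the reaction, which ran 60 minutes at room temperature before ADP-Glo detection.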
Active calls of the source: *; i = inactive; ? = inconclusive; . = not tested or not shown. This excerpt belongs to a sample that is enriched for hits. Unless noted, calls follow the shape of the dose curve; as a rule, active = well fitted curve in the direction sought with a large enough effect; inconclusive = small, poorly fitted or top-dose-only effect, or another doubt; inactive = no such curve, though single readings can be large; an effect the other way counts as inactive or inconclusive. Unless noted, % is scaled to controls: 0 for no effect and ±100 for the full control effect.

SMILES | Tb PGK inh | PI4K2A inh | Pin1 inhibitor | Tb PFK inh | PI5P4K alpha inh
CCCCN(CCCC)Cc1cc2ccccc2c2c1COC2 | -6% | -81* | -12% | -3% | 32
C=CCN1[C@H](C#N)[C@@H](c2ccc(C#Cc3cccc(OC)c3)cc2)[C@H]1CO | . | -18 | . | . | .
COC(=O)C1=C(O)/C(=C\c2ccc(CNS(=O)(=O)c3ccc(Cl)cc3)o2)N=C1C | -1% | -9 | ? | -4% | -21
COc1ccc(CN(Cc2ccccc2)C(=O)c2ccccc2O)cc1COc1ccc(NC(C)=O)cc1 | . | . | 17% | . | .
Cc1c(Cl)cccc1Nc1n[nH]c(=S)s1 | -9% | -2 | -4% | . | -88*
O=C(N/N=C/c1ccco1)c1cccc(N2Cc3ccccc3C2)c1 | -2% | -29 | . | -1% | -88*
CCN(CC)C(=O)CN1C(=O)C2CCCCN2C(=O)c2ccccc21 (stereo not drawn) | . | 3 | . | . | .
COc1ccc2ccccc2c1C=NNC(=O)c1cc(-c2ccc(C)c(C)c2)n[nH]1 | . | 1 | . | . | .
Nc1c(C=C2C=CC(=O)C=C2)c(=O)nc2snc(SCc3ccccc3)n12 | -11% | -2 | 19% | -4% | -51*
CC(OC(=O)C1=Cc2ccccc2OC1)C(=O)NCC1CCCO1 (stereo not drawn) | 3% | -4 | -12% | . | -63*
COc1ccc2c(c1)c1ccc3c(c1n2C)C(=O)C=CC3=O | -3% | -18 | 75% | -10% | -74*
CC(=O)c1ccc2c(c1)C1C=CCC1C(C(=O)O)N2 (stereo not drawn) | 14µM* | -13 | . | 8.5µM* | -91*
CC1CCN(c2ccc(-c3cccs3)nn2)CC1 | -1% | -57* | -8% | -14% | ?
COC(=O)c1cc(S(N)(=O)=O)ccc1OC | . | 3 | . | . | .
O=C(CSc1nnc(SCc2ccc(Cl)cc2)s1)N/N=C/c1ccc(Cl)cc1Cl | 1% | -3 | 23% | 2% | -1
Cc1ccc(NC(=O)CCCN2C(=O)/C(=C/C=C/c3ccccc3)SC2=S)cc1 | 0% | 9 | 31% | 0% | -7
O=C([C@@H]1C[C@H]1c1ccccc1)N1CC[C@H]2[C@H](CCCN2Cc2ccc(F)cc2)C1 | . | 3 | . | . | .
CC(C)C(=O)OCc1cccc(OC(=O)[C@@H]2N3C(=O)[C@@H](NC(=O)Cc4ccccc4)[C@H]3SC2(C)C)c1 | . | -5 | . | . | .
CCN(CC)CCOC(=O)c1ccc(N/C=C(/C#N)c2nc(-c3ccc(OC)cc3)cs2)cc1 | -6% | -1 | ? | ? | -69*
Cc1c(Br)c(O)c(Br)c(O)c1/C=N/n1c(-c2ccccc2)n[nH]c1=S | -22% | 1 | . | -12% | -83*
CCOc1c(O)ccc(/C=C2\SC(=S)NC2=O)c1[N+](=O)[O-] | -1% | -6 | 46% | 12% | -101*
Cc1ccc(-c2cc(-c3ccccc3)c(C#N)c(N)n2)o1 | -9% | 6 | ? | -24% | -58*
Cc1cc(C(=O)O)ccc1-c1ccc(/C=C2\SC(=O)N(CC(=O)Nc3ccc4c(c3)OCO4)C2=O)o1 | . | . | . | -15% | .
O=C(N1CCc2cc([S+](=O)([O-])N3CCN([S+](=O)([O-])c4c(F)cccc4F)CC3)ccc2C1)C(F)(F)F | . | . | -3% | . | .
O=C(NCCCc1ccccc1)c1cccc(NC(=O)C2CC2)c1 | -4% | 5 | -1% | . | -4
SMILES | Tb PGK inh | PI4K2A inh | Pin1 inhibitor | Tb PFK inh | PI5P4K alpha inh
O=CNc1cc(-c2cccc(O)c2)cn2c(-c3ccc(F)cc3)cnc12 | . | -9 | . | . | -72*
COc1ccc(-c2onc3ccc(C(=O)/C=C/N(C)C)cc23)cc1 | -3% | -13 | -3% | 1% | -78*
CC(=O)NC1CCN(c2nc(-c3ccc(Br)cc3)cs2)CC1 | . | . | 0% | . | .
C=C(C)C(=O)Nc1cccc(C2=NOC3(C2)C[C@@H](C(N)=O)N(C(=O)C2(C)CC2)C3)c1 (stereo partly drawn) | ? | -6 | . | 1.5µM* | -29
C#CCOCCOCCOCCNc1nc(N2CCN(C(=O)CCCCCCCCCCNC(=O)[C@H]([C@@H](C)CC)n3cc(CCCCN=C(N)N)nn3)CC2)nc(N2CCN(C(=O)CCCCCCCCCCNC(=O)[C@H](CCCCN)n3cc(C[C@@H](C)CC)nn3)CC2)n1 | . | . | . | -7% | .
CCSc1nnc(NC(=O)CC)s1 | -2% | -1 | -11% | 3% | 6
CC(=O)c1ccc(NC(=O)CSc2nc3[nH]c(=O)cc(O)c3s2)cc1 | -1% | -4 | 10% | . | ?
O=C(CCc1nc(-c2ccccc2F)no1)NCCc1ccc(F)cc1 | . | -3 | . | . | .
CC1(C)CC(=O)C(C(C2=C(O)CC(C)(C)CC2=O)c2ccc(O)c([N+](=O)[O-])c2)=C(O)C1 | -2% | -14 | -1% | -11% | -68*
CC1=NN(c2ccc(C)cc2)C(=O)/C1=C/c1ccc(-c2cc([N+](=O)[O-])ccc2O)o1 | -2% | -28 | ? | ? | -94*
CCC(=O)NC1=C(NC(C)c2ccccc2)C(=O)c2ccccc2C1=O (stereo not drawn) | 5% | -3 | 0% | 1% | 3
COCCn1c(NC(=S)NC(=O)C23CC4CC(CC(C4)C2)C3)cc(=O)[nH]c1=O | -7% | -3 | -14% | 1% | ?
Cc1ccc(/C(=N/Nc2nc3ccccc3s2)C2=C(O)c3ccccc3C2=O)cc1 | 5% | -24 | 4% | -3% | -81*
CCc1ccc(Nc2n[n+](-c3ccccc3)c(-c3c(Cl)cccc3Cl)s2)cc1 | -5% | -3 | -4% | 0% | -80*
CC(C)(C)c1ccccc1Nc1nc(C#N)nc(NC2CCCC2)n1 | . | . | 7% | . | .
